# Screening data deposited in PubChem BioAssay by National Center for Advancing Translational Sciences (NCATS).
# The sample as a whole holds a higher share of hits than the screen did.
# nsP2pro primary = blocks chikungunya virus nsP2 protease peptide cleavage | Q8JUX6 | FRET peptide cleavage, nsP2pro, fluorescence 1 h | Potency, µM (titrated, usually from 24.9 µM), for the others: at the top dose activity change, negative = inhibition, actives largely listed as inhibitors | actives 1.1% (n = 31,000) | AID 1964107; calls by dose curve; note: nearly all actives have a fitted effect of over 60% in size
#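 Enzyme 150 nM, substrate 2.5 uM (both final); Tris-HCl 10 mM pH 8.0 + 0.01% Tween 20; cpd up to 25 uM, 7 pts; 15 min preinc., 1 h RT; fluorescence ex 525/em 598.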
# An asterisk follows results filed as active; i = inactive; [ ] = remark or other dose. % is set by controls: 0 for no effect and ±100 for the full control effect; potency is the fitted concentration of half-maximal effect.
SMILES,nsP2pro primary
Cn1c(CN2CCN3C(=O)NC[C@H]3C2)nc2ccccc21,i
CC(C)(C)c1cc(C[C@H]2CNCC[C@H]2CC(=O)N2CCC(Cc3ccccc3)CC2)no1,2%
COC(=O)CC[C@@H]1N=C(c2ccccn2)c2cc(Br)ccc2-n2c(C)cnc21,-1%
COc1cc(O)c(C(CC(=O)N2CC(C)CC(C)C2)c2ccc(O)cc2)c(OC)c1 (stereo not drawn),i
CCN1C(=O)N(c2c(F)c(OC)cc(OC)c2F)Cc2cnc3[nH]c(CN4CCOCC4)cc3c21,-9%
N#Cc1ccc(-c2cnc3[nH]cc(NC(=O)c4cccnc4)c3c2)cc1,-19%
O=C1Nc2ccccc2CN(CC2CC2)C12CCNC2 (stereo not drawn),-7%[39.2 µM]
CCOC(=O)N[C@@H]1CC[C@@H]2[C@@H](C1)C[C@H]1C(=O)O[C@H](C)[C@H]1[C@H]2/C=C/c1ccc(-c2cccc(F)c2)cn1,-22%
CCN(CCc1cn(C)cn1)c1ncnc2ccc(-c3ccc4c(c3)OCO4)cc12,i
C[C@@H](Oc1ccc2[nH]nc(/C=C/c3cnn(CCO)c3)c2c1)c1c(Cl)cncc1Cl,62%
O=C(NCc1ccnc2[nH]ccc12)c1cccc(Br)c1,11µM*
CC(C)C[C@H](NC(=O)CNC(=O)OCc1ccccc1)C(=O)N[C@@H](Cc1ccccc1)C(=O)CCl,-25%
Cc1nn(Cc2ccccc2)c(C)c1[C@@H]1C=C[C@@H](NC(=O)c2cccs2)C1,-4%[39.2 µM]
Cc1cc2ncc(C(=O)NCc3ccccc3Cl)cn2n1,-1%[39.2 µM]
Cc1cnc(C(=O)N(C)C2CCc3nn(CC4CC4)c(=O)n3CC2)cn1 (stereo not drawn),0%
CC(C)COC(=O)c1ccc(N)cc1,-2%
CC1(C)CC(=O)N(CCCCN2CCN(c3ncccn3)CC2)C(=O)C1,-6%
Cc1ccc(CN2CCCc3nc(C)nc(-c4ccc(O)cc4)c3C2)cc1,i
O=C(COc1ccccc1)N[C@H]1CO[C@H]2[C@@H]1OC[C@@H]2Nc1nccc(-c2ccco2)n1,13µM*
N#CC1=C2SCN(C3CCCCC3)CN2C(=O)CC1c1ccc(Br)cc1 (stereo not drawn),0%
CCOC(=O)c1nn(-c2ccc(OC)cc2)c(=O)c2c(N)scc12,11µM*
O=C(O)c1ccc(-c2ccc3ncnc(NCc4nccs4)c3c2)o1,11µM*
O=c1c2ccc(C(F)(F)F)cc2nc2sc(Nc3ccc4c(c3)CCC4)nn12,i
C=C1C[C@]23C[C@H]1CC[C@H]2[C@@]1(C)CCC[C@@]2(C)C(=O)O[C@@H]([C@@H]3O)[C@@H]12,-13%
O=c1ccc(-c2cccs2)c2n1C[C@H]1C[C@@H]2CN(S(=O)(=O)c2ccccc2)C1,16µM*
SMILES,nsP2pro primary
CNc1oc(-c2cccc3ccccc23)nc1C(=O)OC,-8%
COc1ccc(-c2ccc(CN3CC(C)(NC(C)=O)C3)s2)cn1,i
O=C(Nc1ccc(F)c(C(F)(F)F)c1)Nc1cccc(-c2ccncc2)n1,4%
CN(C)C(=O)C(=O)c1cn(C)c2cc(Cl)c(C(=O)N3CCC(Cc4ccc(F)cc4)CC3)cc12,34%
O=C(Cc1cccc(Cl)c1)N1CCC(C(=O)N2CCC(c3ccccc3)CC2)CC1,-2%
CCc1ccc(NS(=O)(=O)c2[nH]ncc2C(=O)OC)cc1,10µM*
CCC(=C(c1ccc(OCCN2CCCC2)cc1)c1ccc(OCCN2CCCC2)cc1)c1ccccc1,93%
FC(F)Oc1ccccc1CN(CC1CCN(C2CCCC2)CC1)CC1CCCO1 (stereo not drawn),i
COc1ccc(CCNC(=O)c2ccc3nnc(C4CC4)n3c2)cc1,-29%[39.2 µM]
Cc1cc(C)nc(NC(=S)N2CCN(c3ccc(Cl)nn3)CC2)c1,-9%
Fc1ccccc1CNCc1ccc(-c2ccnc3[nH]ccc23)cc1,73%
O=C(NCCc1ccc(Cl)cc1)c1cc(-c2cccs2)c2cccn2n1,-14%
CCOc1ccc(C(=O)Nc2ccc3nc(SCC(=O)N4CCCC4)sc3c2)cc1,-11%
COc1ccc(-n2nc(C(=O)O)c(=O)n(C)c2=O)cc1,-24%
O=C(NCCCc1ccccc1)C1CCCCN1Cc1ccc(-c2ccsc2)cc1 (stereo not drawn),i
O=C(Nc1ccc(-c2nc3ccccc3[nH]2)cc1)c1ccc2ncsc2c1,11µM*
C=C1C(=O)OC2/C=C(\COO)CC/C=C(\COC(C)=O)CC(OC(=O)C(C)CC)C12 (stereo not drawn),3%[10 µM]
Cc1cc(C)nc(NC(=S)N2CCN(C3=Nc4ccccc4Oc4ccccc43)CC2)c1,-9%
O=S(=O)(Nc1nccs1)c1ccc(NCc2cccc(F)c2O)cc1,i
CSc1nc(=O)c2c(n1C)NC(=O)CC2c1cc(F)cc(F)c1 (stereo not drawn),0%
O=C(c1nc2c(o1)CCN(Cc1cccc(F)c1)CC2)N1CCOCC1,2.8µM*
COC(=O)c1ccc(Nc2nc(-c3ccncc3)nc3ccccc23)cc1OC,i
CN1CCN(CCCNC(=O)C2(CCO)CCN(Cc3ccccc3)C2)CC1 (stereo not drawn),i
Cc1cnc(C2CC2)n1CCNC(=O)NC1CCCCC1,i
CCCCCCCCn1cc(CC(N)=O)c2cc(-c3cccc(C)c3)ccc21,8%
SMILES,nsP2pro primary
Cc1cc(NS(=O)(=O)c2ccc(NC(=O)Cc3cccc4ccccc34)cc2)no1,i
CC(C)n1nccc1-c1ncccc1COc1cccc(O)c1C=O,-20%
O=C(NCc1ccccc1Cl)c1ccc2nnc(-c3ccoc3)n2c1,11µM*
C=CCNc1oc(-c2cccc3ccccc23)nc1C#N,3%
Cn1c(CN2CCCCC2)nc2cc(NC(=O)c3ccc(Cl)cc3)ccc21,32%
COc1cc(/C=C\C(=O)N2CCN(CC(=O)N3CCCC3)CC2)cc(OC)c1OC,-8%
COc1ccc(Nc2ccc3c(n2)CN(Cc2ccccc2C)C(=O)CO3)cc1,4.5µM*
COc1ccccc1CNc1nc2c(S(=O)(=O)c3ccc(C)c(C)c3)nnn2c2ccc(Cl)cc12,-11%
COc1ccc(C(=O)N2CCC(C(=O)Nc3ccc(Cl)cc3)CC2)cc1,-16%
O=C(O)/C(S)=C/c1c[nH]c2ccc(F)cc12,11µM*
O=C(Cn1nc(-c2ccc3c(c2)OCO3)ccc1=O)NCCc1ccccc1,i
Cc1ccc(CSc2ncc(Cl)c(C(=O)NCc3ccccc3)n2)cc1,24%
O=C(N[C@H]1CO[C@H]2[C@@H]1OC[C@@H]2Nc1nccc(-c2ccco2)n1)c1ccco1,1µM*
CC(C)(C)n1nc(-c2ccc(Cl)cc2)c2c(N)ncnc21,19%
CN(C)Cc1nnc(C2CC(NC(=O)c3cc(-c4cccn4C)n[nH]3)C2)n1C (stereo not drawn),0.5µM*
COc1ccc(-c2c(-c3cc(C(=O)O)ccn3)ncn2C)cc1,176%
COc1ccccc1CC(=O)N1CCCc2ncc(C(=O)Nc3cccc(Cl)c3)cc21,i
Cn1cc(-c2cnc(Nc3ccc(F)c(Cl)c3)c3c2CCO3)cn1,8.9µM*
COc1ccc(-c2ccc(NS(=O)(=O)c3ccccc3)cc2)nn1,-2%
COCC(=O)N1c2nc(C(C)C)nn2C2(CCCCC2)[C@@H]2CCCC[C@@H]21,11µM*
Cc1ccc(-c2nccc(=O)n2C(C)C(=O)NCCc2ccccc2)cc1 (stereo not drawn),i
O=C1Nc2ccccc2CN(CC2CCCC2)C12CCNC2 (stereo not drawn),13µM*
N#Cc1cccc(-c2ccnc(N[C@H]3CO[C@H]4[C@@H]3OC[C@@H]4NC(=O)c3cccs3)n2)c1,-16%[39.2 µM]
Cc1cccc(C(=O)Nc2ccc3ncnc(N4CCCCC4)c3c2)c1,34%
Cc1cc(-c2ccccc2)n2ncc(C(=O)Nc3ccc(Cl)c(Cl)c3)c2n1,3%
COC(=O)c1c(-c2cccs2)csc1NC(=O)c1ccc(OC)c(OC)c1,13µM*
